Assay outcomes: PubChem, National Center for Advancing Translational Sciences (NCATS)
ClpP mod = qHTS Assay for Activators of ClpP. purified B. subtilis ClpP, FRET peptide cleavage, 20 min. Potency, µM (titrated, usually from 57.5 µM). AID 651965, 2013. actives 1.9% (n = 340,000); active = well fitted falling curve with a large enough effect; inconclusive = small, poorly fitted or top-dose-only effect; inactive = no such curve, though single readings can be large or run the other way; also: the source files actives as falling curves though it sought activators and does not explain the sign; nearly all actives have a fitted effect of over 65% in size
Target sequence (P80244 whole entry, looked up): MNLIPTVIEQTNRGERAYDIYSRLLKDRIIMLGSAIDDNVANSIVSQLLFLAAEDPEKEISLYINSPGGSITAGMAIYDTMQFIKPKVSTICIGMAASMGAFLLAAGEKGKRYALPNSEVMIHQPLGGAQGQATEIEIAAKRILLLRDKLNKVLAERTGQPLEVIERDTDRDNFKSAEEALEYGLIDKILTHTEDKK
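ClpP 10 microg/mL final, pH 8 Tris/KCl buffer with BSA, glycerol, Tween-20; compound pinned in; FRET-FV substrate; RT 20 min; Ex320/Em430; ΔFRET vs ADEP 5.8 microM, DMSO, no enzyme.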
GLP1R inv ag = qHTS of GLP-1 Receptor Inverse Agonists (Inhibition Mode); actives 1.6% (n = 410,000); AID 624417, 2012; HEK293 GLP-1R CRE-luciferase, luminescence, 24 h; GLP-1R form is constitutively active; Potency, µM (series often up to 38.3 µM), actives largely listed as inhibitors; Glucagon-like peptide 1 receptor (Homo sapiens), P43220; also: nearly all actives have a fitted effect of over 55% in size
Target sequence (P43220 whole entry, looked up): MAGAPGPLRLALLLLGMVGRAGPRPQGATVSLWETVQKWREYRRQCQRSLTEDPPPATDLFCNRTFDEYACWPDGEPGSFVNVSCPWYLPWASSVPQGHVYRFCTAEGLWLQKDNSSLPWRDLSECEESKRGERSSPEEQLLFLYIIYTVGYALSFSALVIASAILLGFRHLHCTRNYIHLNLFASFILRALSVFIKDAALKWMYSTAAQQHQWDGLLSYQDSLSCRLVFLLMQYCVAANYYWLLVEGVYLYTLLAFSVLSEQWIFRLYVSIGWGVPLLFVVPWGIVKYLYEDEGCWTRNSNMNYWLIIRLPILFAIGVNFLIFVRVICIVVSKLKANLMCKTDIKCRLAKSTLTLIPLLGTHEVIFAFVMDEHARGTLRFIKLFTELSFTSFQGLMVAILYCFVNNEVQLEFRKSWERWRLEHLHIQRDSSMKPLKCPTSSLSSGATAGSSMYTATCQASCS
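Luminescence readout: a drop in cAMP-driven luciferase signal flags inverse agonism at a constitutively active GLP-1R stably expressed in HEK293. Compound exposure lasted 24 hr at 37 deg C, 5% CO2.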
GLP-1R agonist = qHTS of GLP-1 Receptor Agonists; Glucagon-like peptide 1 receptor (Homo sapiens), P43220; HEK293 GLP-1R CRE-luciferase, luminescence, 4-6 h; cells express a hypersensitive GLP-1R form; Potency, µM (doses to about 45.6 µM), most hits filed as activators; actives 0.007% (n = 380,000)
GLP1R cytotox = qHTS of GLP-1 Receptor Inverse Agonists: Cytotox Screen; actives 0.13% (n = 410,000); HEK293 cAMP-luciferase reporter cells, luminescence, 24 h; Potency, µM (series often up to 38.3 µM), actives largely listed as inhibitors; AID 624418, 2012;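 also: loss of luciferase light is scored as toxicity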
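Here, cytotoxicity is scored as loss of luminescence. The MLSMR collection was tested on cells seeded in medium containing 10% Nu serum, with a 24 hr compound exposure preceded by 12 hours of culture.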
Large screens that a line does not name were inactive; ! = a repeat was not active. The list is not random: actives were taken first. Their share in the collection is about 3.2%. Unless noted, calls follow the shape of the dose curve; as a rule, active = well fitted curve in the direction sought with a large enough effect; inconclusive = small, poorly fitted or top-dose-only effect, or another doubt; inactive = no such curve, though single readings can be large; an effect the other way counts as inactive or inconclusive.

Cc1nn2c(N3CCN(CCO)CC3)c3c(nc2c1-c1ccccc1)CCCC3	GLP1R inv ag 3.5µM (no result: ClpP mod)
COc1ccccc1-c1noc(CSc2nc3ccc(C)cc3[nH]2)n1	none (no result: GLP-1R agonist)
CCCn1cc2c(c1-c1cccc(C)c1)c(=O)n(C)c(=O)n2C	ClpP mod 14.1µM
Cc1nc(-c2ccc(F)cc2)sc1CCNC(=O)C(=O)Nc1ccc2c(c1)OCO2	none (no result: GLP-1R agonist)
CC(C)CC(=O)Nc1ccc(-c2nc3ccccc3c(=O)o2)cc1	ClpP mod 11.2µM
COc1cc2c(cc1OC)-c1cc(Nc3ccc(C)cc3)nc(=O)n1CC2	GLP-1R agonist inconclusive
CCN(CC(=O)NCc1ccc(F)cc1)C(=O)/C=C/c1ccc(OC)cc1	GLP1R inv ag inconclusive (no result: ClpP mod)
COC(=O)c1ccc2ccn(CC(=O)NC3CCCCC3)c2c1	ClpP mod 8.9µM
Cc1ccc(N(Cc2ccccc2)C(=O)c2cc(S(=O)(=O)N3CCOCC3)ccc2C)cc1	GLP1R inv ag inconclusive, GLP1R cytotox inconclusive
CCN(CC)S(=O)(=O)c1ccc2c(c1)N(CC(=O)NCCCN1CCN(c3cc(Cl)ccc3C)CC1)C(=O)CO2	GLP1R inv ag 11µM, GLP1R cytotox inconclusive
CCCCN(CC)C(=O)c1cc2c(=O)n3cccc(C)c3nc2n1C	none (no result: GLP-1R agonist)
CCN(CC(=O)NCc1cccs1)C(=O)c1ccc(S(=O)(=O)N(C)C)cc1	none (no result: ClpP mod)
Cc1ccccc1-n1c(C)nnc1SCC(=O)NC1CCCc2ccccc21 (centres undefined)	none
c1ccc(C2CC(c3cccs3)=NN2c2ccccc2)cc1 (centres undefined)	GLP1R inv ag 10µM
COC(=O)c1cc2c(ccn2-c2ccc(F)cc2)n1Cc1cccc(OC)c1	ClpP mod 28.2µM
CCN(CC)CCN(C(=O)c1cc2ccccc2cc1OC)c1nc2ccc(F)cc2s1	GLP1R inv ag 5.01µM
Cc1ccc(-c2nc3ccccc3nc2-c2ccccc2)cc1	GLP1R inv ag inconclusive (no result: ClpP mod)
Cc1ccc(NC(=O)Cn2c(=O)n(Cc3nc(C)no3)c(=O)c3ccccc32)c(Cl)c1	none (no result: GLP-1R agonist)
O=[N+]([O-])c1ccc(NC2CCCC2)cc1	none
COc1ccc(CCN2C(=O)c3[nH]nc(-c4ccccc4O)c3C2c2ccc(OC)c(OC)c2)cc1 (centres undefined)	GLP1R inv ag inconclusive (no result: GLP-1R agonist)
NC(=O)C1CCN(C(=O)Cn2c(-c3cccs3)cc3ccccc32)CC1	ClpP mod 32µM (no result: GLP-1R agonist)
CCOC(=O)c1c[nH]c2cc(OCC(C)C)c(OCC(C)C)cc2c1=O	none (no result: ClpP mod, GLP1R inv ag, GLP1R cytotox)
COc1ccccc1C(=O)Nc1ccc(S(=O)(=O)Nc2cc(C)on2)cc1	ClpP mod 25µM
Cc1cccc(C=Nc2ccc3c4c(cccc24)CC3)c1O	ClpP mod 15.8µM
COCn1c(-c2ccc(OC)c(OC)c2)nc2ccccc21	ClpP mod 28µM
COc1cc(CNC(=O)c2cccc(COc3ccc(Cl)cc3)c2)cc(OC)c1	GLP1R inv ag 3.2µM
COc1cc(OC)c2c(-c3ccccc3)cc(=O)oc2c1C(CCN1CCOCC1)c1ccc2c(c1)OCO2 (centres undefined)	ClpP mod inconclusive, GLP1R inv ag inconclusive
O=C(NCCCCc1ccccc1)c1cccc(NC(=O)c2ccccc2)c1	GLP1R inv ag 10µM
CCCC1=Nc2cc(C(=O)NC(C)c3ccccc3)ccc2Sc2ccc(C)cc21 (centres undefined)	GLP1R inv ag 4.5µM
C=C(C)CNC(=S)N/N=C/c1ccco1	GLP1R inv ag 4.47µM, GLP1R cytotox inconclusive (no result: ClpP mod)
Cc1nc2c(-c3ccc(F)cc3)c(C)nn2c(C)c1CCC(=O)NCc1ccc(Cl)cc1	none
CC(C)COC(=O)c1ccc(N)cc1	none (no result: ClpP mod, GLP1R inv ag, GLP1R cytotox)
Cc1ccc(N2C(=O)N(Cc3cc(=O)n4ccccc4n3)c3ccccc3S2(=O)=O)cc1Cl	GLP1R inv ag inconclusive (no result: GLP-1R agonist)
Nc1nonc1-c1nc2ccccc2n1CC(=O)Nc1cccc(Cl)c1Cl	GLP1R inv ag inconclusive (no result: GLP-1R agonist)
O=C(Nc1cccc2ccccc12)N1CC=CCC1	ClpP mod 28µM
COC(=O)c1[nH]c2cccc(OC)c2c1NC(=O)CCN1CCC(C)CC1	ClpP mod 25.1µM
Cc1cc(NS(=O)(=O)c2ccc(NC(=O)c3ccccc3F)cc2)nc(C)n1	none (no result: GLP-1R agonist)
CCOC(=O)C1(Cc2cccc(Cl)c2)CCCN(C(=O)c2cc(C)on2)C1 (centres undefined)	none
O=C(Nc1ccc(-c2nc3ncccc3o2)cc1)c1ccc(Br)o1	none
COc1ccc(/C=C2/C=Cc3ccccc32)cc1	none (no result: GLP1R inv ag, GLP-1R agonist, GLP1R cytotox)
c1cncc(CNc2ncnc3sc4c(c23)CCC4)c1	none (no result: ClpP mod)
CN(Cc1ccccc1)C(CNS(=O)(=O)c1ccccc1)c1ccccc1 (centres undefined)	GLP1R inv ag inconclusive
CCOC(=O)c1c(NC(=O)c2ccco2)n(C2CCCCC2)c2nc3ccccc3nc12	ClpP mod 28.2µM, GLP1R inv ag inconclusive
Cc1cccc(NC(=O)CSc2nc(-c3ccccc3)cc(=O)[nH]2)c1C	none (no result: GLP-1R agonist)
CCCCn1c(NS(=O)(=O)c2ccc(C)cc2)c(S(=O)(=O)c2ccccc2)c2nc3ccccc3nc21	ClpP mod 25.1µM, GLP1R inv ag inconclusive
Cc1cccc(NC(=O)Cn2nnc(C(=O)NCc3cccs3)c2N)c1	none
COc1cc2c(cc1NC(=O)COc1ccccc1OC)oc1ccccc12	ClpP mod 25µM
CC(C)(C)NC(=O)Nc1ccc2nccnc2c1	ClpP mod 20µM
COCCCN1C2=C(C(=O)CC(C)(C)C2)C(c2ccc(OC)c(OC)c2)C2=C1CC(C)(C)CC2=O	none
COc1ccc(S(=O)(=O)NC(CC(=O)NC2CCCC2)c2ccco2)cc1 (centres undefined)	none
C=CCN1C(c2ccc(Br)cc2)=CS/C1=C(\C#N)c1nnc(N2CCOCC2)n1-c1ccccc1	GLP1R inv ag 7.1µM (no result: ClpP mod)
C1=CCN(c2nc(N3CCOCC3)nc(N3CCCc4ccccc43)n2)CC1	GLP1R inv ag 11.2µM
O=C(CCN1C(=O)c2ccccc2Sc2ncccc21)Nc1ccc(F)cc1F	none (no result: GLP-1R agonist)
CCCCCNC(=O)CCCCn1c(=O)[nH]c2cc(OCC)c(OCC)cc2c1=O	ClpP mod inconclusive
COc1ccc(-c2cn3cc(Cl)ccc3n2)cc1OC	ClpP mod inconclusive, GLP-1R agonist inconclusive
CCC(C)Sc1ccc(-c2nc3cc(C)ccn3c2NC2CCCCC2)cc1 (centres undefined)	GLP1R inv ag 10µM!
O=C(NCCN1CCCCC1)c1ccc(Cn2c(SCc3ccc(F)cc3)nc3cccnc32)cc1	ClpP mod 32µM (no result: GLP-1R agonist)
Cn1c(SCC(=O)N2CCCC2)nc2c(c1=O)SCC2	none
CC(=O)c1cc2ccccc2c2ccccc12	none (no result: GLP1R inv ag, GLP-1R agonist, GLP1R cytotox)
O=C(Cc1ccccc1[N+](=O)[O-])NCc1ccc2c(c1)OCO2	ClpP mod 32µM
Cc1ccc(S(=O)(=O)N2[C@H](CC(=O)c3ccc(F)cc3)OC[C@@H]2C(C)C)cc1	GLP1R inv ag inconclusive (no result: GLP-1R agonist)
Cc1ccc(-n2ncc3c(Nc4ccc(Oc5ccccc5)cc4)ncnc32)c(C)c1	GLP1R inv ag 10µM (no result: GLP-1R agonist)
